# According to the supplement of paper PMC6555819:
# Tested on: THRa:RXRa (NR concentration 90 nM, RXRa partner concentration 90 nM)
# Experiment: PBM binding z-score (relative to random genomic background probes); higher = stronger binding; sequences stand for … in GC…GCGATTGACAGCGTAGAATGAAGG
# Method in brief: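 The probes on custom Agilent 4×180K protein-binding microarrays were double-stranded, with 34-nt variable regions bearing direct-repeat seeds, single-nucleotide variants, half-site ablations and random human genomic background sequences. Incubation lasted 1 h with ligand-free nuclear receptor dimers in PBS pH 7.4, 2% milk, 0.02% Triton X-100, 1 mM DTT, 0.2 mg/mL BSA and 0.4 mg/ml salmon testes DNA. Antibodies against each partner (one per run) detected bound dimers, and fluorescence scans were regression-normalized. Binding z-scores take the random background probes as reference.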
row,Sequence,PBM binding z-score
1,CCGACTAGGGCATAAGGTTACCATAAGCCAGCCC,2.17
2,CCTAGCAGGCCAGGGTCCCTCAAGCATTTCGCTT,-0.281
3,CGTCAAATTTCAAGGTAACGTAACAGAAAGCAGC,2.11
4,AATACAGAGTCACTAGGCCAGAGTAGGTACGAAT,-0.12
5,AATACAGGCTCACTAGGCCAGAGTAGGTACGAAT,-0.688
6,TCATATAGGTAAAAGGTGAAAATCGGTGTGGTAA,1.56
7,TGTCAAAGTTCAAAGGTAACATAAGTATCCACAC,3.53
8,AGAGTGAGGTTAAGATCAGGGAAACAGAATACAT,2.6
9,CCTAGTTGGTCGGGAGGTCACACACCGGATATGA,3.56
10,ATAGCAAGGTGATCGTGAGGTCGTTGATACTAAC,3.2
11,TCGAGTAGGTTGCCAATGGGGCATTCAGCTTTCT,-0.51
12,CCGACTGGGGCAGAAAGGTTACCACACCATCCGG,1.01
13,ATCTCTATGTAACCAAGTTCAGTGAATGCCGAAC,0.659
14,AGAATGACGTTATACGTAGATCAGGGAAGAAAGT,-0.592
15,ATATGTAGGTTATCGGGTCATTCCGTTTGCGCAT,3.36
16,GCGTACGGGTCAAAGGTTATAGCATGAATAGAAT,3.78
17,CCACACAGGTGAGAAGGTAACTCAGCCTCGATTA,0.428
18,CGTCCAAGGTCAAGGTCAGTTAAAGAGACTCGAA,4.4
19,CGAACTAGTTCAGAACAGGACAGTGAAGGATGAT,1.8
20,TCATATAAGTAAACAGGTGAAAGTCCGTAAGTTA,0.674

row,Sequence,PBM binding z-score
1,TCTAGTTGGTCAAACGTCACACACTCGAAATGCG,0.288
2,AACTCTAGGTAAAGATAGTTCAGTGAATGCAAAT,0.754
3,TCTTATAGATCAACAGGAGGTTAAGAAAGATCGA,1.05
4,TCTGCTAGGTTAACGATGGTCAGCTAATCTGCTA,1
5,GCAGAGAGGTGAAACGCAGGTAACTCAGGGTGGC,2.37
6,CCTACCGGGCCAAGGTCATTGATCAGTCAAAGCA,3.58
7,TTACCAAGGGGAAGGTCGTTGATCCCTCTGTAGA,0.64
8,GCGACTGGGGCAAAGGAGGTTACCATAAGGTTGG,3.4
9,GTACCAAGCTGAATAGGTCGTTGATGAGTAGGCG,-0.0665
10,GCGACTGGGGCCTCAGCAGGTTACCATAACTTAA,1.19
11,GCTTGTAGATCGAGGTTAAGAAAGACTAAGCTAA,1.38
12,CGAACTAGGTCATTGACAGGACAGTTAATAGTAA,2.77
13,TCTTGTAGATCAACAGGAGGTTAAGAACGATCGA,0.923
14,CCAGACAGGTGAGAAGGTAACCCAGCCTCGATTA,0.444
15,ACTAGCAGGCCAAGTTTGGGTCACTGAAACAAAG,2.71
16,CGCCCAAGGTCAATGCTAGGTCAGTGAAAGCATT,4.28
17,CGTCCAAGGGCAAAGGTCAGTGAAGAGATGACGG,3.45
18,GCTTGTAGATAAAGGTTAAGAAAGACTAAGCTAA,1
19,TTACCAAGGTGGAGGTCGTTGATCCCTCTGTAGA,1.4
